Unmarked numbers belong to inactive results.
system: Vero E6 infected with SARS-CoV-2; assay: SARS-CoV-2 infection rate relative to infected DMSO; higher = more infection, active = 60 or less; settings: 24 h

Compound | SARS-CoV-2 infection rate [%]
O=C1CN(/N=C/c2ccc([N+](=O)[O-])o2)C(=O)N1 [nitrofurantoin] (10 µM) | 112
O=c1c(-c2ccccc2)c1-c1ccccc1 [diphencyprone] (10 µM) | 100
C[C@H](NCc1ccc(OCc2ccccc2F)cc1)C(N)=O [priralfinamide] (10 µM) | 114
C[C@@H](N)Cc1c[nH]c2ccc(O)cc12 [alpha-methylserotonin] (10 µM) | 97
Cc1nc2ccccc2c(-c2ccc3c4c(ccnc24)CCO3)c1[C@H](OC(C)(C)C)C(=O)O (10 µM) | 104
O=C(O)C1=CCCN(CCOC(c2ccc(C(F)(F)F)cc2)c2ccc(C(F)(F)F)cc2)C1 (10 µM) | 103
NC(=O)Nc1cc(-c2cccc(F)c2)sc1C(=O)N[C@H]1CCCNC1 (0.833333 µM) | 106
N=C(N)NC(=N)Nc1ccccc1 [1-phenylbiguanide] (10 µM) | 86.5
C[C@@H](Oc1ccc2[nH]nc(/C=C/c3cnn(CCO)c3)c2c1)c1c(Cl)cncc1Cl (10 µM) | 120
CC(C)c1cc(-c2ccc(F)c3ccccc23)nc(N)n1 (10 µM) | 108
Cc1c(-c2cnccn2)ssc1=S [oltipraz] (10 µM) | 109
NS(=O)(=O)c1cc2c(cc1C(F)(F)F)NCNS2(=O)=O [hydroflumethiazide] (10 µM) | 112
CN(C)c1nc(N)c(C(=O)Nc2cccnc2)nc1Cl (10 µM) | 79
CCOC(=O)c1c(C)n(C)c2ccc(O)cc12 [mecarbinate] (10 µM) | 112
CCOC(=O)C1=C[C@@H](OC(CC)CC)[C@H](NC(C)=O)[C@@H](N)C1 [oseltamivir-phosphate] (10 µM) | 85.5
CCS(=O)(=O)N(C)[C@@H]1c2cc(C#N)ccc2OC(C)(C)[C@H]1O.CCS(=O)(=O)N(C)[C@H]1c2cc(C#N)ccc2OC(C)(C)[C@@H]1O (racemic) [chromanol-(+/-)] (10 µM) | 98.5
CN1CCN(c2cc(-c3ccccc3)nc(N)n2)CC1 (10 µM) | 94.5
Oc1cc(O)c2cc(O)c(-c3cc(O)c(O)c(O)c3)[o+]c2c1 [delphinidin] (10 µM) | 98.5
CC(C)N(CCC(C(N)=O)(c1ccccc1)c1ccccn1)C(C)C (stereo not given) [disopyramide] (10 µM) | 104
N=C(N)NN=C1C=CC(=NNC(N)=S)C=C1 [ambazone] (10 µM) | 104

Compound | SARS-CoV-2 infection rate [%]
O=[N+]([O-])c1cncn1CCN1CCOCC1 [nimorazole] (10 µM) | 91.5
N=C1N[C@H]2[C@H](CS[C@H]2CCCCC(=O)O)N1 [2-iminobiotin] (10 µM) | 99
Nc1ncnc2c1c(-c1cccc(OCc3ccccc3)c1)cn2C1CC(CN2CCCC2)C1 (stereo in doubt) (0.833333 µM) | 92
COc1ccc(COc2cc3oc(=O)c4cc(C(C)O)ccc4c3cc2OC)cc1 (stereo not given) [palomid-529] (10 µM) | 113
Cc1ccc(-c2ccc(C)cn2)nc1 [abametapir] (10 µM) | 106
CCC[N+]12[C@H](O)[C@@H](CC)[C@@H]3C[C@H]1[C@@H]1N(C)c4ccccc4[C@]14C[C@H]2[C@@H]3[C@H]4O [neo-gilurytmal] (10 µM) | 116
CC(C)(C)NCC(O)c1ccccc1Cl (stereo not given) [tulobuterol] (10 µM) | 115
COC(=O)Nc1ccc2[nH]cc(CCNC(C)=O)c2c1 (10 µM) | 108
O=C(O)c1ccc(NC(=O)[C@H](Cc2ccc(O)cc2)NC(=O)c2ccccc2)cc1 [bentiromide] (10 µM) | 106
CC[C@H](C)C[C@H](C)CCCCCCCCC(=O)N[C@H]1C[C@@H](O)[C@@H](NCCN)NC(=O)[C@@H]2[C@@H](O)CCN2C(=O)[C@H]([C@H](O)CCN)NC(=O)[C@H]([C@H](O)[C@@H](O)c2ccc(O)cc2)NC(=O)[C@@H]2C[C@@H](O)CN2C(=O)[C@H]([C@@H](C)O)NC1=O [caspofungin] (10 µM) | 108
CC(=O)N1CCC(NC(=O)c2ccc(F)cc2)CC1 (10 µM) | 110
O=C(Nc1cc(Oc2cc(F)c(NC(=O)C3(C(=O)Nc4ccc(F)cc4)CC3)cc2F)ccn1)C1CC1 [altiratinib] (10 µM) | 88.5
CCc1ccc(CCOc2ccc(CC3SC(=O)NC3=O)cc2)nc1 (stereo not given) [pioglitazone] (10 µM) | 110
O=C1c2ccccc2S(=O)(=O)N1CCCCN1CCN(c2ncccn2)CC1 [ipsapirone] (10 µM) | 102
c1ccc(-c2nc(CN3CCN(c4ncccn4)CC3)c[nH]2)cc1 (10 µM) | 107
CCCCC#Cc1nc(NC)c2ncn([C@@H]3O[C@H](CO)[C@@H](O)[C@H]3O)c2n1 (10 µM) | 96
CCOCc1nc2c(N)nc3ccccc3c2n1CC(C)(C)O [resiquimod] (10 µM) | 113
Cc1cc([N+](=O)[O-])ccc1NS(=O)(=O)c1cc(Cl)ccc1Cl (0.833333 µM) | 101
c1ccc(Cn2c(-c3ccc(OC[C@H](C4CCNCC4)n4c(-c5ccccc5)nc5ccccc54)cc3)nc3ccccc32)cc1 [deltarasin] (0.833333 µM) | 96
Cn1ccc2cc3c(cc21)CCN3C(=O)Nc1cccnc1 (10 µM) | 99

From the supplement of paper PMC13380429
